Data as given in PubChem BioAssay (NCI).
About 83,000 compounds went through this panel and 20% of them were active in at least one assay; those are over-represented in the sample as a whole.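 Negative percent growth values reflect cell death: -40 means 40% of the cells present at the start died, and -100 means all died.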 Unmarked numbers belong to inactive results. Calls of active or inactive are those of the source. Rule for the calls: active = growth percent below 10; inactive = the rest.

The compounds below were run on HCT-116 colon (assay: NCI-60 one-dose screen, 48 h (100 = growth as untreated, 0 = no growth, -100 = all killed)). Conditions: 10 µM unless noted.

Row | Compound | growth
1 | N/N=C(\C(=N\N)c1ccccc1)c1ccccc1 | 101%
2 | C=C(C)[C@@H]1CC[C@]2(C(=O)NS(=O)(=O)c3ccccc3)CC[C@]3(C)[C@H](CC[C@@H]4[C@@]5(C)CC[C@H](OC(=O)NS(=O)(=O)c6ccccc6)C(C)(C)[C@@H]5CC[C@]43C)[C@@H]12 | -44.1% (active)
3 | O=[N+]([O-])c1ccc(N/N=C/c2ccccc2O)nc1 | 22.3%
4 | CN1C(=O)N(C)C2C1NN=c1s/c(=C\c3ccc(C(F)(F)F)cc3)c(=O)n12 (stereo not given) | 26.9%
5 | CC(C)c1ccc(-c2cnc3nonc3n2)cc1 | 10.2%
6 | COc1ccc(N=C2CSc3nnc(-c4cc(F)c(Cl)cc4Cl)n3N2)cc1 | -61.4% (active)
7 | O=C1C=CN2C(=O)CC=CC2[C@@H]1O (stereo not given in full) | 96.5%
8 | CCCNCCC(C)=O | 109%
9 | O=C(Cc1ccc([N+](=O)[O-])cc1)Oc1ccccc1 | 114%
10 | CN(C)c1ccc(/C=C\c2cccc[n+]2C)cc1 | 19.3%
11 | Cc1ccc(Nc2cc(Cl)c([N+](=O)[O-])cc2[N+](=O)[O-])cc1 | 7.86% (active)
12 | CCOC(=O)c1cc(C(=O)OCC)c(C)nc1C | 105%
13 | O=C(Nc1cccc(C2=NCCN2)c1)c1ccc(N=Nc2ccc(C(=O)Nc3cccc(C4=NCCN4)c3)cc2)cc1 | 53.1%
14 | Cc1c(C(=O)CCl)c(=O)n(-c2ccccc2)n1C | 32%
15 | O=C1/C=C/[C@@H](O)[C@@H]2C[C@@H](O)C[C@H]2/C=C/CCC[C@H]([C@@H](O)CO)O1 | 93.8%
16 | CC(=O)N1N=C(C2C(=O)N(C)C(=O)N(C)C2=O)CC1c1ccccc1C(=O)O (stereo not given) | 91.3%
17 | Cn1c(=O)c2c(nc(N/N=C/c3ccccc3Cl)n2C)n(C)c1=O | 97.5%
18 | O=C1Nc2ccc(Cl)cc2/C1=C\c1c(-c2ccc(F)cc2)nc2ccccn12 | -78.7% (active)

Row | Compound | growth
19 | O=C(O/C(=C/c1ccccc1)C(F)(F)F)c1ccccc1 | 105%
20 | COC(=O)c1ccc2c(c1)nc(-c1cc3ccccc3[nH]c1=O)n2-c1cc(C(C)(C)C)[nH]n1 | 51.1%
21 | O=c1c2cc(Br)cc(Br)c2nc(-c2ccc(Cl)cc2)n1/N=C/c1cccc(F)c1 | 18.5%
22 | CCOC(=O)Nc1ccc2nc(N3CCCCCC3)sc2c1 | 27.9%
23 | COC(=O)CSc1ccc(Cl)cc1 | 95.5%
24 | COc1ccc(C(=O)N2N=C(c3ccc(F)cc3)CC2c2cn(-c3ccccc3)nc2-c2ccccc2)cc1 (stereo not given) | 7.49% (active)
25 | N=c1nc(N2CCCCC2)cc(N)n1O | 106%
26 | COc1ccc(C2NC(=O)c3cc4c(cc3N2)OCO4)cc1 (stereo not given) | 14.1%
27 | O=C1OCC2=C1C(c1ccccc1)c1cc3c(cc1N2CCO)OCO3 (stereo not given) | 7.22% (active)
28 | c1ccc(CCn2cccc2)nc1 | 101%
29 | Nc1cc(C(=O)O)cc(C(=O)O)c1 | 101%
30 | Fc1ccc(-c2nc(-c3ccc(-c4nc5ccc(F)cc5[nH]4)cc3)no2)cc1 | 73%
31 | N=C(N)c1ccc(NCCNc2ccc(C(=N)N)cc2)cc1 | 114%
32 | COc1ccc(CC2c3cc(OC)c(OC)cc3CC[N+]2(C)CCC(=O)OCCCCCOC(=O)CC[N+]2(C)CCc3cc(OC)c(OC)cc3C2Cc2ccc(OC)c(OC)c2)cc1OC (stereo not given) | 88.5%
33 | C=CCN(CC#N)CC=C | 98.1%
34 | O=C1Nc2ccccc2/C1=C\c1nc(C2CCN(S(=O)(=O)c3ccc(F)cc3)CC2)n2ccccc12 | 64.8%
35 | COc1ccc(Nc2nc(N)nc3c(=O)[nH]ccc23)cc1 | 83.7%
